An excerpt weighted towards active compounds, which were near 0.78% of everything screened.
BLM inh = inhibitors of human Bloom syndrome helicase BLM. 0.2% of 350,000 active. AID 2528. Potency, µM (titrated, usually from 56.1 µM), usual class: inhibitors. recombinant BLM DNA unwinding, fluorescence dequenching; also: nearly all actives have a fitted effect of over 35% in size
APE1 inh-1 = blocks human APE1 abasic DNA cleavage. 0.35% of 350,000 active. recombinant APE1, TAMRA/BHQ-2 abasic DNA cleavage fluorescence. Potency, µM (series often up to 65.8 µM), usual class: inhibitors. P27695. AID 2517; also: nearly all actives have a fitted effect of over 55% in size
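Readout is kinetic fluorescence (ex 525, em 598 nm) from cleavage of 50 nM TAMRA/BHQ-2 THF abasic duplex by 0.75 nM APE1, compound added 15 min beforehand at RT.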
RECQ1 helicase = inhibitors of human RECQ1 DNA helicase. RECQ1 DNA unwinding, red fluorescence kinetic read. 0.54% of 240,000 active. P46063. Potency, µM (titrated, usually from 57.3 µM), most hits filed as inhibitors; also: nearly all actives have a fitted effect of over 30% in size
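50 nM RECQ1T1 preincubated 15 min with compound in Tris pH 8.0 buffer with MgCl2, DTT, Tween-20 and 2.5 ug/ml poly(dI-dC); started with 200 nM TAMRA/BHQ-2 forked duplex and 2 mM ATP. Unwinding read as fluorescence (525/598 nm), two reads 2 h apart.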
L3MBTL1 inh = L3MBTL1 (human) inhibition; Q9Y468; AlphaScreen L3MBTL1–H3K9me1 peptide binding; Potency, µM (titrated, usually from 57.1 µM), actives largely listed as inhibitors; 0.66% of 230,000 active; also: nearly all actives have a fitted effect of over 60% in size
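Displacement of a biotinylated histone H3(1-15) peptide monomethylated at Lys9 (75 nM) from L3MBTL1 (50 nM) was measured by AlphaScreen after a 30 min room-temperature compound incubation; cefsulodin titration served as intraplate control.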
DNA dye displace = DNA dye displacement counter-screen activity; 7% of 480 active; DNA fluorescent dye displacement counterscreen, fluorescence; shares compounds with APE1 inh-1; Potency, µM (series often up to 28.5 µM), actives largely listed as inhibitors;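 also: loss of thiazole orange fluorescence as the dye is displaced from duplex DNA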
EndoIV counter = counter-screen for APE1 inhibitors: inhibitors of E. coli endonuclease IV; shares compounds with APE1 inh-1; E. coli Endo IV, fluorogenic AP-site DNA cleavage; Potency, µM (titrated, usually from 27.1 µM), hits mostly inhibitors; 4% of 560 active; AID 2565
APE1 inh-2 = confirmation of inhibitors of human APE1 endonuclease | shares compounds with APE1 inh-1 | purified APE1, fluorogenic abasic-site DNA cleavage | Potency, µM (highest dose often 57.1 µM), most hits filed as inhibitors | 44% of 750 active | AID 2572; also: nearly all actives have a fitted effect of over 30% in size
APE1 FP inh = compounds that displace a DNA probe from human APE1; shares compounds with APE1 inh-1; APE1 binding to TAMRA-labelled double-stranded DNA, fluorescence polarization displacement; Potency, µM (doses to about 28.5 µM), usual class: inhibitors; 7% of 480 active; AID 2573
Each line names hits and unclear results; the compound was inactive in the other large screens (follow-up assays come after a bar, where shown). Calls follow the shape of the dose curve; as a rule, active = well fitted curve in the direction sought with a large enough effect; inconclusive = small, poorly fitted or top-dose-only effect, or another doubt; inactive = no such curve, though single readings can be large; an effect the other way counts as inactive or inconclusive.

Cc1ccc(C)n1-c1ccc(C(=O)O)cc1	APE1 inh-1 14µM (no result: L3MBTL1 inh) | APE1 inh-2 13µM
COc1cccc(/C=C2\SC(=O)NC2=O)c1OCc1ccc(C(=O)O)cc1	APE1 inh-1 inconclusive | APE1 inh-2 inactive
O=C(O)C1C2C=CC(CC2)C1C(=O)O (configuration not stated)	APE1 inh-1 12.6µM (no result: L3MBTL1 inh) | APE1 inh-2 inconclusive
COc1ccccc1C1CN(c2ccccc2)N=C1c1cccs1 (configuration not stated)	none (no result: L3MBTL1 inh) | APE1 inh-2 inconclusive
CN(C)CCCNCCCN	none (no result: BLM inh, L3MBTL1 inh)
CC(=O)c1c(C(C)=O)c(C)n(-c2ccc(C(=O)O)cc2)c1C	none
Cn1c(=O)c(NCCc2ccccc2)c2c3c(cccc31)C(=O)c1ccccc1-2	BLM inh inconclusive, APE1 inh-1 31.6µM, RECQ1 helicase 10µM (no result: L3MBTL1 inh) | DNA dye displace inactive | EndoIV counter inconclusive | APE1 inh-2 inconclusive | APE1 FP inh 0.794µM
COc1cc(/C=C2/NC(=O)NC2=O)cc(Br)c1OCc1ccc(C(=O)O)cc1	APE1 inh-1 inconclusive (no result: L3MBTL1 inh) | APE1 inh-2 inconclusive
CCOc1ccccc1NC(=O)CN(C)S(=O)(=O)c1cccc2nsnc12	none | DNA dye displace inactive | EndoIV counter inactive | APE1 inh-2 inactive | APE1 FP inh inconclusive
Nc1cc([N+](=O)[O-])ccc1N1C(=O)CCCC1=O	APE1 inh-1 inconclusive | APE1 inh-2 inconclusive
Cn1c(=O)c(NC2CCCCC2)c2c3c(cccc31)C(=O)c1ccccc1-2	none
Nc1ccc(N)c(C(=O)O)c1	BLM inh 5.6µM, APE1 inh-1 1.3µM, RECQ1 helicase 11µM (no result: L3MBTL1 inh) | APE1 inh-2 2.2µM
NC(=O)C1CCN(C2CC(=O)NC2=O)CC1 (configuration not stated)	APE1 inh-1 inconclusive, L3MBTL1 inh inconclusive | DNA dye displace inactive | EndoIV counter inactive | APE1 inh-2 inconclusive | APE1 FP inh inactive
COc1cc(OC)c2c(c1O)OC(c1ccccc1)CC2=O (configuration not stated)	APE1 inh-1 7.9µM, RECQ1 helicase 13µM, L3MBTL1 inh inconclusive | DNA dye displace inactive | EndoIV counter inconclusive | APE1 inh-2 inconclusive | APE1 FP inh 13µM
Cc1nc(-c2ccc(O)c(O)c2)cs1	APE1 inh-1 3.2µM, RECQ1 helicase inconclusive (no result: L3MBTL1 inh) | DNA dye displace inactive | EndoIV counter inactive | APE1 inh-2 inactive | APE1 FP inh inactive
O=C(/C=C/c1ccc(O)c(O)c1)O[C@H](Cc1ccc(O)c(O)c1)C(=O)O	BLM inh 22µM, APE1 inh-1 0.13µM, RECQ1 helicase 3.5µM (no result: L3MBTL1 inh) | DNA dye displace inactive | EndoIV counter inactive | APE1 inh-2 0.63µM | APE1 FP inh inactive
Cn1c(NCc2ccccc2F)nc2ccccc21	none (no result: APE1 inh-1, RECQ1 helicase, L3MBTL1 inh)
Cn1ncc([N+](=O)[O-])c1C(=O)Nc1ccc(-c2nc3ccccc3[nH]2)cc1	RECQ1 helicase inconclusive
CC(C)(C)OC(=O)N1C2C=CC1C1=COCCN1C2=O (configuration not stated)	APE1 inh-1 inconclusive (no result: L3MBTL1 inh)
CCN(CC)c1ccc(-c2nnc(SCC(=O)Nc3ccccc3C#N)n2-c2ccccc2)cc1	APE1 inh-1 inconclusive | DNA dye displace inactive | EndoIV counter inconclusive | APE1 inh-2 inconclusive | APE1 FP inh inactive
CC1(C)Oc2cc(N)c([N+](=O)[O-])cc2O1	APE1 inh-1 32µM | DNA dye displace inactive | EndoIV counter inactive | APE1 inh-2 inactive | APE1 FP inh inactive
CC1c2cccc(O)c2C(O)=C2C(=O)[C@]3(O)C(O)=C(C(N)=O)C(=O)C(N(C)C)C3C(O)C21 (some centres not stated)	none (no result: L3MBTL1 inh)
